Screens (PubChem)
D3 antag – qHTS of D3 Dopamine Receptor Antagonist: qHTS; D3R cells, DiscoveRx beta-arrestin luminescence, antagonist mode; hits give low values; AID 652054, 2013; 2.5% of 360,000 active; max response, negative = inhibition, %; D(3) dopamine receptor (Homo sapiens), P35462; in the data active = max response below about -50%; note: % is set by controls: 0 for no effect and ±100 for the full control effect
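Cells expressing the human receptor were seeded at 1500 cells/well, incubated overnight at 37 degrees C in 5% CO2, then exposed to library compounds with dopamine controls for 90 minutes at 37 degrees C before luminescent detection.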
D1 potentiator – Potentiators of Human D1 Dopamine Receptor: qHTS; AID 504651, 2011; HEK293 TREx D1 cells, calcium flux, dopamine EC20 potentiation; potentiation, % at 10 µM; 0.036% of 360,000 active; D(1A) dopamine receptor (Homo sapiens), P21728; in the data active = potentiation above about 30%; note: 0% is about no effect
Target sequence (P21728 whole entry, looked up): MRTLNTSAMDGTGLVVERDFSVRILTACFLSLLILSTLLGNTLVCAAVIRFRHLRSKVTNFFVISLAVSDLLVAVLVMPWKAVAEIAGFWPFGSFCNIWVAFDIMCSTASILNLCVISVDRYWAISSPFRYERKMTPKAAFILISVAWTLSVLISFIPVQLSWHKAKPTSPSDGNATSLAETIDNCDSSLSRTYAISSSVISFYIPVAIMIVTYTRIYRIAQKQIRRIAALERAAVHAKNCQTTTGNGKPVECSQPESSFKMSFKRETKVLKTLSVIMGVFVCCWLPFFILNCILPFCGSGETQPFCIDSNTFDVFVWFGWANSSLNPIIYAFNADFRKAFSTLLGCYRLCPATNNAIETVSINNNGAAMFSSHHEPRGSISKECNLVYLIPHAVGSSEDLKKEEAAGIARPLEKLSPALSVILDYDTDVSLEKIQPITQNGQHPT
D1 agonist – Allosteric Agonists of the Human D1 Dopamine Receptor: qHTS. HEK293 T-REx D1 cells, calcium flux, agonist mode. activation, % at 2 µM. 1% of 360,000 active; in the data active = activation above about 30%; note: 0% is about no effect
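Tetracycline-induced HEK293 TREx D1 cells, force-coupled to calcium signalling, were dye-loaded with a no-wash calcium kit. Compound was pin-added after a 10 s baseline. Fluorescence was read kinetically at 1 cycle/s for 180 s, with calcium rises flagged as agonism.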
DRD3 agonist – qHTS of D3 Dopamine Receptor Agonist: qHTS; 0.58% of 410,000 active; D(3) dopamine receptor (Homo sapiens), P35462; D3R DiscoveRx beta-arrestin cells, luminescence, 90 min; AID 652048, 2013; max activation, %; in the data active = max activation above about 30%; note: 0% is about no effect
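Agonist-mode cell screen: cells plated at 1500/well and incubated overnight at 37 °C, then exposed to library compounds for 90 min at 37 °C. Detection reagent was added for 30–60 min at room temperature, and luminescence was read.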
D1 antagonist – Antagonist of Human D 1 Dopamine Receptor: qHTS; activity change, negative = inhibition, % at 10 µM; HEK293 TREx D1 cells, calcium flux, dopamine EC80; hits give low values; 3.2% of 360,000 active; in the data active = activity change below about -30%; note: % is set by controls: 0 for no effect and ±100 for the full control effect
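Kinetic fluorescence of a calcium dye serves as the read-out. D1-expressing Hek293 Trex cells, induced overnight at 30 C, are exposed to compound for 180 s before an EC80 dopamine addition, then read 180 s further.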
Numbers without * were called inactive; ? = inconclusive; . = no result given. Sampled rows, rich in hits. Any-hit rate of the full collection: about 6%.

SMILES	D3 antag	D1 potentiator	D1 agonist	DRD3 agonist	D1 antagonist
C/C(=N\NC(=O)CN1CCN(S(=O)(=O)c2ccc(C)cc2)CC1)c1cccnc1	-51.6*	-3.5	0.9	-16.6	11.1
CC(N=C1NS(=O)(=O)c2ccccc21)C(=O)NCCCc1ccccc1 (centres undefined)	-4.2	3.1	1.0	-17.3	0.1
COCCCNC(=O)C[C@@H]1C[C@@]2(C(=O)OC)CC(C)(C)CC=C2N(CCc2ccc(OC)c(OC)c2)C1=O	-70.4*	.	.	-21.5	.
CCOc1ccc(-c2cc(C(=O)Oc3ccc(C#N)cc3)no2)cc1	.	0.2	3.4	-40.6	14.0
COc1ccccc1N1CCN(C2CCN(S(=O)(=O)c3ccc4ccccc4c3)CC2)CC1	-54.0*	-6.7	0.5	-8.4	6.2
CC(Oc1ccc(Cl)cc1Cl)c1ccnc(N)n1 (centres undefined)	3.1	7.6	2.1	4.4	-1.8
CCn1c(CN2CCCCC2)nc2cc(NC(=O)c3ccc([N+](=O)[O-])cc3)ccc21	.	0.2	1.0	-4.6	-9.1
CCOC(=O)Nc1nc(C)c(C(=O)c2ccc(Cl)cc2)s1	19.3	-4.5	1.7	-6.9	-19.2
CCOc1ccc(CCNC(=O)C2CCCN(c3nnc(C)c4c(C)n(-c5ccccc5)nc34)C2)cc1 (centres undefined)	.	-0.8	3.8	7.3	20.5
C/C(=N/NC(=O)c1nnn(-c2nonc2N)c1-c1ccccc1)c1ccncc1	-3.7	1.8	-3.1	0.0	15.8
O=c1[nH]c2cc([N+](=O)[O-])c([N+](=O)[O-])cc2[nH]c1=O	?	.	4.1	-5.7	-1.1
C/C(=N\Nc1nnc(C)c(=O)[nH]1)C(=O)O	-51.8*	-3.1	2.0	-42.4	2.0
COc1cccc(NC(=O)CN(C)C(=O)c2cc(-c3ccco3)nc3ccccc23)c1	19.0	-3.5	2.2	5.8	-7.3
CCC(=O)N1CCCc2cc(S(=O)(=O)N3CCC(C(=O)Nc4ccc(C#N)cc4)CC3)ccc21	.	-6.5	-0.5	8.8	-59.3*
CC1=NN(C(N)=S)C(=O)C1N=Nc1ccc(F)cc1 (centres undefined)	-3.1	-3.8	5.7	-2.8	-20.1
CC1(OC(=O)C2CCCC2)C(=O)C=C2C=C(c3ccsc3)N(C3CC3)C=C2C1=O (centres undefined)	-63.7*	-4.2	1.6	0.3	2.4
c1ccc(N2CCN(Cc3cn4cccnc4n3)CC2)cc1	-59.0*	-5.7	-0.1	5.6	10.3
O=C1CC(c2ccco2)CC(O)=C1C=Nc1cc(Cl)ccc1O (centres undefined)	0.0	7.1	9.0	-9.0	-2.5
O=C(Nc1ccnn1C1CCN(Cc2ccccn2)CC1)c1cccc(F)c1	4.8	-18.1	1.6	2.5	-38.1*
CSc1ccc(CN2CCC2(C)C(=O)NC2CCc3ccccc32)cc1 (centres undefined)	-69.6*	.	.	4.8	.
CC(C)c1nc2sc3c(=O)[nH]cnc3c2c2c1CCC2	6.5	2.9	0.9	52.0*	-15.2
O=C(Nc1ccc2c(c1)CCCN2C(=O)c1cccs1)c1c(F)cccc1Cl	1.1	-9.0	1.2	4.7	-44.1*
CCOCCCNC(=O)Cn1cc2c(n1)-c1c(oc(C(=O)N3CCCC3)c1C)CC2	16.5	-3.6	3.8	-7.9	-32.2*
Cc1cc(OCCOCCNCc2ccccc2)ccc1C(C)C	16.8	-2.9	63.0*	-1.2	-7.5
O=C(Nc1cc(-c2ccc(F)c(F)c2)no1)c1ccccc1F	.	0.0	-2.5	-0.9	-0.7
O=C(CCC(=O)N1CCOc2ccc(Cl)cc21)NCCCN1CCN(Cc2ccccc2)CC1	-59.7*	-19.2	2.8	-13.2	-16.2
O=C(NCc1ccc2c(c1)OCO2)c1nc(S(=O)(=O)Cc2ccccc2F)ncc1Cl	-91.5*	-11.3	3.2	2.9	-49.4*
CN1CCN(CCOc2ccc(-c3ccccc3)cc2)CC1	-7.4	-5.9	18.9	-18.4	-4.8
Cc1cc(C)c(NC(=O)c2cc(C)nc3c2c(C)nn3-c2cccc(F)c2)c(C)c1	.	-2.0	6.3	10.8	7.0
COc1ccc(Br)cc1CN(C)C(C)C(=O)Nc1cc([N+](=O)[O-])ccc1OC (centres undefined)	-3.4	-3.3	2.0	-17.1	12.0
